Screens (PubChem)
In the library only some 22% were active in any assay of this set; here they are far more common.
CYP2C19 act: increases human CYP2C19 enzyme activity; P33261; recombinant CYP2C19, luciferin-H EGE luminescence; stronger effect = higher value; 0 = fully inhibited enzyme, 1 = untreated enzyme; activation factor at 5 µM; 96,000 tested, under 10 active;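 active = activation factor of at least 2 at 5 µM in the primary screen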;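 note: 0 = wells with 2.5 mM tranylcypromine and 1 = vehicle-only wells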
CYP2C9 inhib: blocks human cytochrome P450 2C9. P11712. 96,000 compounds, 20% hits. CYP2C9 Supersomes, luciferin-H conversion, luminescence. inhibition, % at 5 µM;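 active = blocking of liver enzyme CYP2C9 beyond about 50% at 5 µM, limit read from the data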
Target sequence (P11712 whole entry, looked up): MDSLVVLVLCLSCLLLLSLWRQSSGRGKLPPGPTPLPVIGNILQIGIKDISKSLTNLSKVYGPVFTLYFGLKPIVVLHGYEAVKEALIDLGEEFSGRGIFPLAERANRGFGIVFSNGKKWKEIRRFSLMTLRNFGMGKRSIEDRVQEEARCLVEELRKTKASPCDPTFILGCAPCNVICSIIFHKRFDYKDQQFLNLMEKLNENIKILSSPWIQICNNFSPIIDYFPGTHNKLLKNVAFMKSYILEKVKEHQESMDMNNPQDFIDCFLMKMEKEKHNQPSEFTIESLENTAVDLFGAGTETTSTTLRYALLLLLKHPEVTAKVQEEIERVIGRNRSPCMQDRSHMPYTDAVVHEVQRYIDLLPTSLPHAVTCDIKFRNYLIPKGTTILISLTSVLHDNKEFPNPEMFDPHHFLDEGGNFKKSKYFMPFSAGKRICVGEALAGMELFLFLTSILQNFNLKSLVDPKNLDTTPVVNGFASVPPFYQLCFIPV
Measles CPE: protection of cells from measles virus | Measles virus-infected cells, CPE protection, absorbance | AID 841 | protection (pct of control), % at 4 µM | 140,000 compounds, 1.5% hits; in the data active = protection mostly above about 24%, no sharp cut-off; inactive = mostly below about 26%
CYP2C19 inhib: blocks human cytochrome P450 2C19 | AID 778 | CYP2C19 Supersomes, luciferin-H EGE luminescence, 30 min | inhibition, % at 5 µM | 96,000 compounds, 21% hits;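 active = CYP2C19 inhibition above a set limit at 5 µM in the primary screen, cut at about 50% in these data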;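 note: plate controls were negative control wells for no effect and 2.5 mM tranylcypromine positive control for full effect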
CYP2C9 activ: activators of human CYP2C9; recombinant CYP2C9, luciferin-H conversion, luminescence; stronger effect = higher value; factor 1 = untreated enzyme, 0 = blocked; AID 1024; P11712; 96,000 compounds, 1.4% hits; activation factor at 5 µM;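 active = activation factor of 2 or more for CYP2C9 at a 5 µM dose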;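 note: 0 = sulfaphenazole-blocked wells and 1 = vehicle-only wells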
* marks the source's active call; other numbers are inactive results; . = not tested or not shown.

SMILES	CYP2C19 act	CYP2C9 inhib	Measles CPE	CYP2C19 inhib	CYP2C9 activ
COCCCn1c(C2CCCCC2)nc2oc3cc(OC)ccc3c(=O)c2c1=O	0.5	70*	14	52*	0.3
CCOC(=O)c1ccc(C(=O)OCC)c(NC(=S)Nc2ccc([N+](=O)[O-])cc2OC)c1	.	.	24	.	.
N#Cc1nc(-c2cccs2)oc1NCc1ccc(Cl)cc1	0.9	21	2	11	0.8
Cc1ccc2nc(Cl)c(CN(Cc3cccs3)C(=O)C3CC3)cc2c1	1	17	37*	1	0.8
Nc1ccc(CN2CCCCCC2)cc1	.	.	39	.	.
CCCCNC(=O)c1onc(CSc2ccc(F)c(F)c2)c1C(=O)O	1	73*	6	1	0.3
CCCc1cc(=O)[nH]c(SCc2cc(C(=O)OC)c(C)o2)n1	0.2	87*	26	77*	0.1
COc1ccccc1NC(=O)CN1CCN(c2ccccn2)CC1	.	.	15	.	.
CN(C)/C=C/C(=O)/C=C/c1cn(-c2ncc(C(F)(F)F)cc2Cl)c2ccccc12	0.9	13	3	15	0.9
CCn1c(=O)cc(SCC(=O)NCCCN2CCN(c3ccccc3F)CC2)c2ccccc21	1	-39	23	-2	1.4
Fc1ccc(-c2csc3ncnc(Nc4ccc(N5CCOCC5)cc4)c23)cc1	0.7	27	11	35	0.7
COC(=O)C1C(=O)NC(SC)=C(C#N)C1c1ccccc1 (centres undefined)	0.7	16	8	29	0.8
COc1ccc(N2CCCn3c2nc2c3c(=O)n(Cc3ccc(F)cc3)c(=O)n2C)c(OC)c1	1	-8	.	1	1.1
CSc1nc(-c2ccc(Cl)cc2)nn1C(=O)c1ccco1	0.9	18	52*	10	0.8
CC1(C)Cc2c(c(N3CCOCC3)nc3sc4c(NN)ncnc4c23)CS1	1.2	10	9	-18	0.9
COc1ccc(CCNC(=O)CCNS(=O)(=O)c2ccc3c(c2)CCN3C(C)=O)cc1OC	0.9	61*	18	9	0.4
CCc1ccc(-n2cc(-c3ccc([N+](=O)[O-])cc3)[nH]c2=S)cc1	.	.	6	.	.
CC1(C)Oc2ccccc2OC1(O)c1ccc2ccccc2n1 (centres undefined)	.	.	6	.	.
CCCCN(Cc1ccccc1)C(=O)C1CCN(S(=O)(=O)c2c(C)noc2C)CC1	1	1	1	4	1
CN(C)CCCC1(c2ccc(F)cc2)OCc2cc(C#N)ccc21 (centres undefined)	.	.	1	.	.
CC(=O)Nc1ccc(S(=O)(=O)n2nc(C)cc2C)cc1	0.6	43	26	44	0.6
COc1ccc(C(=O)N/N=C2/SCC(=O)N2Cc2ccc3c(c2)OCO3)cc1OC	1	23	22	-1	0.8
Cc1nnc(SCC(=O)Nc2ccccc2C(=O)NC2CC2)s1	.	.	4	.	.
O=C(CSc1nc(-c2ccccc2)cc(=O)[nH]1)N1CCOCC1	1	-1	7	-4	1
Cc1cc(C(F)F)nn1CC(=O)Nc1cc([N+](=O)[O-])ccc1F	.	.	4	.	.
SMILES	CYP2C19 act	CYP2C9 inhib	Measles CPE	CYP2C19 inhib	CYP2C9 activ
CCOC(=O)c1nnn(-c2nonc2N)c1CSc1ccc(C)cc1	0.2	51*	5	79*	0.5
O=C(NCc1cccs1)C1CC(=O)N(c2ccc(F)cc2)C1 (centres undefined)	0.4	-50	4	59*	1.5
Cc1ccc(S(=O)(=O)N2CCN(C(=O)CCC(=O)N3CCc4ccccc43)CC2)cc1	0.6	5	.	39	1
C=CCc1cc(C)ccc1OCCOCCn1ccnc1	.	.	6	.	.
CC(=O)C1=C(C)NC(SCC(N)=O)=C(C#N)C1c1cccs1 (centres undefined)	1	3	14	1	1
CSc1c(CC(=O)Nc2ccccc2)n(Cc2ccccc2)c2ccccc12	.	.	15	.	.
Cc1cccc(Oc2ccc(N)cc2)c1	0.2	29	36	84*	0.7
C=CCC(C(=O)OC)(C(=O)OC)c1ccc([N+](=O)[O-])cn1	0.7	10	7	29	0.9
COc1ccc(Br)cc1CNC(=O)C1CCN(S(=O)(=O)N2CCCC2)CC1	0.8	-164	6	22	2.6*
CCNC(=O)Nc1cc2nc(C)n(Cc3ccc(Br)cc3)c2nc1C	0.2	30	1	80*	0.7
CCC1Oc2ccc(C)cc2N(CC(=O)N2CCN(c3ccc(F)cc3)CC2)C1=O (centres undefined)	0.5	14	28*	45	0.9
O=C(CSc1nnc(Cn2nnc3ccccc32)o1)N(Cc1ccc(F)cc1)c1ccccc1	0.7	59*	12	32	0.4
Cc1ccccc1NC(=O)c1ccc(C)c(S(=O)(=O)Nc2ccccn2)c1	1	8	12	4	0.9
CCN(CC)C(=O)C(C)OC(=O)COc1ccc(Cl)cc1C (centres undefined)	0.6	-4	27	40	1
CCOC(=O)c1sc2nc(CSc3nc4ccccc4n3CC)[nH]c(=O)c2c1C	0.6	68*	2	44	0.3
CCOC(=O)N1CCN(C(=O)CCSc2ccccc2)CC1	0.3	38	5	71*	0.6
OC(CN1CCN(c2ccccn2)CC1)Cn1c2ccc(Cl)cc2c2cc(Cl)ccc21 (centres undefined)	0.8	-5	10	21	1
Cc1ccc(NS(=O)(=O)c2cccc(C(=O)NCCc3c[nH]c4ccccc34)c2)c(C)c1	.	.	3	.	.
C/C(=N\NC(=O)COc1cccc(Cl)c1)c1ccc2c(c1)OCCO2	.	.	5	.	.
COc1cc(C)nc(N2CCCC(C(=O)Nc3cc(Cl)ccc3OC)C2)n1 (centres undefined)	0.2	-15	6	84*	1.1
CCCn1nc2cc(C(=O)NCc3ccc(OC(F)(F)F)cc3)ccc2c1OCC	0.6	63*	10	45	0.4
Cc1ccc(S(=O)(=O)N(C)CC(=O)NCc2ccncc2)cc1	0.1	80*	6	90*	0.2
CC1CCc2nn(CC(=O)NCCN3CCCCC3C)cc2C1 (centres undefined)	0.9	-1	5	10	1
CCOc1ccc(C)cc1S(=O)(=O)N1CCCCC1	0.3	-94	19	66*	1.9
CCCCOCCCNC(=O)c1cccs1	0.6	22	4	35	0.8
SMILES	CYP2C19 act	CYP2C9 inhib	Measles CPE	CYP2C19 inhib	CYP2C9 activ
COc1ccc(S(=O)(=O)N2CCN(c3ccc4nnc(-c5ccccc5)n4n3)CC2)cc1	0.2	87*	17	76*	0.1
O=C(NC1CCCCC1)C12CC3CC(CC(Cl)(C3)C1)C2	.	.	12	.	.
CCCCOc1ccc(OCCNS(=O)(=O)N(C)C)cc1	0.5	40	7	54*	0.6
COC(=O)c1sccc1NC(=S)N1CCN(c2cccc(C)c2C)CC1	.	.	10	.	.
CCCCC(=O)Nc1ccc(Br)cn1	0.4	12	7	57*	0.9
c1ccc(C2(c3ccccc3)OCC(Cn3cncn3)O2)cc1 (centres undefined)	0.3	52*	14	66*	0.5
Cc1nn(CC(O)CN2c3ccccc3Sc3ccccc32)c(C)c1Br (centres undefined)	0.1	93*	12	89*	0.1
COc1ccc(OC)c(S(=O)(=O)N(C)CC(=O)N2CCc3ccccc3C2)c1	0.3	80*	11	68*	0.2
CC(C)CC(C(=O)Nc1oc(-c2ccco2)c(-c2ccco2)c1C#N)N1C(=O)c2ccccc2C1=O (centres undefined)	0.3	98*	12	69*	0
CCOc1ccc(OCC(=O)N2CCOCC2)cc1	0.7	-11	5	30	1.1
